Results reported in PubChem BioAssay AID1159580 (chemical genetic matrix, 2015).
Among all 5,500 compounds or so, about 2,000 (36%) were called active. Another 18% or so got no clear call; they are omitted. Cut-off read from the data, not from the text of the source: active = normalized growth mostly below about 0.91 (no sharp cut-off); inconclusive = no clear call, values can overlap the other calls; inactive = mostly above about 0.92. Some of the results follow.

Assay: chemical genetic growth profiling, strain panel (AID 1159580);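 note: tested at 20 µM; growth read once vehicle control cultures reached saturation at 30 °C; 1 = growth at the plate median or of vehicle wells; lower values mean less growth of the strain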
Conditions: S. cerevisiae deletion strains, growth OD

Measured: normalized growth

C#C[C@@H]1CC2C3CCC4=C[C@@H](OC(C)=O)CCC4C3CC[C@]2(C)[C@H]1OC(C)=O (stereo partly drawn)
inactive: locus YHR030C, strain SLT2, stronger effect = lower value 1 | locus YHR079C, strain IRE1, stronger effect = lower value 0.929 | locus YJL095W, strain BCK1, stronger effect = lower value 0.951 | locus YJR066W, strain TOR1, stronger effect = lower value 0.947 | locus YLR113W, strain HOG1, stronger effect = lower value 0.912 | locus YNL183C, strain NPR1, stronger effect = lower value 0.903 | locus YOR231W, strain MKK1, stronger effect = lower value 0.946 | locus YPL256C, strain CLN2, stronger effect = lower value 0.936
